Here are results for 35 molecules from PubChem BioAssay.

Calls of active or inactive are those of the source.

In the assay the target is NADPH oxidase 2 (Homo sapiens) (UniProt P04839). Description: NOX2-dependent H2O2 signal modulators, primary screen, NOX inhibitor project, cell-based, HEK293-NOX2, PMA-stimulated, Amplex Red fluorescence (AID 1159). Further: test concentration not given here. Particulars: 45 min, higher = more signal, called active from +8 up or from −8 down.
Sequence of NADPH oxidase 2 (Homo sapiens) (P04839 whole entry, looked up): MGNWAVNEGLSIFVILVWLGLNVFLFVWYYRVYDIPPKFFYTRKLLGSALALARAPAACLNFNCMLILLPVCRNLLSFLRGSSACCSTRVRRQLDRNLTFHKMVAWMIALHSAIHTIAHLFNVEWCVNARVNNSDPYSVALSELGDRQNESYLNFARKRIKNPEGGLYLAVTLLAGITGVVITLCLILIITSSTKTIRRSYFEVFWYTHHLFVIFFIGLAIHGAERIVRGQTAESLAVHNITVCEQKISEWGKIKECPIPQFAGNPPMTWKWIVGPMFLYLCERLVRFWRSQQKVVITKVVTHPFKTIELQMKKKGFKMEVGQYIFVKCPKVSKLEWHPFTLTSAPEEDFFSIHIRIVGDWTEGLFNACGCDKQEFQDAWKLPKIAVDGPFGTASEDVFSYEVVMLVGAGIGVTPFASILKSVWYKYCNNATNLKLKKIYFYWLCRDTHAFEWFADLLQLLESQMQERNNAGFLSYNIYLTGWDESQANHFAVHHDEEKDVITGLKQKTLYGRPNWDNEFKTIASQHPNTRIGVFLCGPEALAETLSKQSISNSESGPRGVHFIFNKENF
In the case of `COc1cc2c(cc1O)C(c1cccs1)N(Cc1cc3c(cc1Br)OCO3)CC2` (stereo not given), the z-score was -4.19 (inactive).

Regarding `CCC#CCN(Cc1ccccc1Br)[C@H](/C=C/C1CC1)[C@@H](O)Cc1ccccc1`, the z-score is 0.214 (inactive).

With `COC(=O)[C@@]1(Cc2ccccc2)[C@H]2c3cc(C(=O)N4CCCC4)n(CCc4ccccn4)c3C[C@H]2CN1C(=O)c1ccccc1`, the z-score was 0.267 (inactive).

As to `CCCCC(CC)C(O)C1C=CC2C(=O)N(c3ccccc3)C(=O)C2N1Nc1ccccc1F` (stereo not given), the z-score is -0.157 (inactive).

In the case of `[N-]=[N+]=Nc1ccccc1[C@@H]1OC(c2ccc(OCCCO)cc2)=N[C@]1(Cc1ccccc1)C(=O)N1CCCCC1`, the z-score is -1.43 (inactive).

`CC1CC/C=C\[C@H]2OC34C=CCN(C(C)C)C(=O)[C@H]3N(CCO)C(=O)[C@@H]4C2C(=O)O1` (stereo not given in full): the z-score is 2.21 (inactive).

For the molecule `CCOC(=O)C1=C[C@@H](C(C)(C)C)N(S(=O)(=O)c2ccc(C)cc2)[C@H]1c1cccc2ccccc12`, the z-score was -0.527 (inactive).

For `CC(C)[Si]1(C(C)C)OCc2cc(-c3ccc(-c4ccc(Cl)c(Cl)c4)o3)nc(-c3ccccc3)c21`, the z-score was 0.237 (inactive).

Consider `CCCCCCc1nc(Cc2cc(OC)c(OC)c(OC)c2)cc2c1[Si](C(C)C)(C(C)C)OC2`, for which the z-score is -4.01 (inactive).

On to `C=CC[C@@H](OC(=O)Nc1ccc(SC)cc1)c1ccc(O)c(F)c1`, for which the z-score was -5.77 (inactive).

With `Cc1ccc(NN2C(C(O)c3c(F)cccc3Cl)C=CC3C(=O)N(C4CCCCC4)C(=O)C32)cc1` (stereo not given), the z-score is -1.41 (inactive).

On to `COc1ccc([Si](C)(C)[C@@H]2[C@@H](CC(=O)N(CCO)Cc3ccccc3)O[C@]3(C(=O)N(Cc4cccc(N5CCCCC5=O)c4)c4ccccc43)[C@H]2C)cc1`, for which the z-score is 0.609 (inactive).

Regarding `NC(=O)[C@H]1[C@@H]2C(=O)O[C@@H](c3ccccc3)[C@@H](c3ccccc3)N2[C@@H](c2ccc(OCCO)cc2)[C@]12C(=O)Nc1ccc(C#CCCO)cc12`, the z-score was 2.03 (inactive).

`COc1cc(C(O)C2C=CC3C(=O)N(C)C(=O)C3N2Nc2ccccc2)cc(OC)c1OC` (stereo not given): the z-score was -1.41 (inactive).

With `C#Cc1cc2ccccc2oc1=O`, the z-score was 0.0724 (inactive).

Take `CC(=O)NCCCC[C@@H]1NC(=O)[C@@H]2C[C@H](C(=O)NCCCCCN)[C@H](c3cccc(OCCO)c3)N2C1=O`: the z-score is 1.14 (inactive).

For the molecule `COc1ccc(CCNC(=O)[C@@]2(c3ccc([N+](=O)[O-])cc3)CC(=O)N(C3CCCCC3)[C@@H]2c2ccc(CO)cc2)cc1`, the z-score is -1.05 (inactive).

Take `NCCCCCNC(=O)[C@@H]1C[C@@H]2C(=O)N[C@@H](CCCCN)C(=O)N2[C@@H]1c1ccc(O)cc1`: the z-score was 1.5 (inactive).

For the molecule `NCCCCCNC(=O)[C@H]1C[C@H]2C(=O)N3CCC[C@H]3C(=O)N2[C@H]1c1cccc(OCCO)c1`, the z-score is 2.6 (inactive).

On to `COCCOC(=O)N1C(=O)[C@@]2(c3cc(C#CCCO)ccc31)[C@H](c1ccc(OCCO)cc1)N1[C@H](c3ccccc3)[C@H](c3ccccc3)OC(=O)[C@H]1[C@@H]2C(=O)Nc1nc2ccccc2s1`, for which the z-score was 1.58 (inactive).

`COC(=O)C1=CC(CCCO)=CC(c2cccs2)N(C)C=C1C(=O)OC` (stereo not given): the z-score is 0.467 (inactive).

For `COCCOC(=O)N1C(=O)[C@@]2(c3cc(C#CC4(O)CCCCCC4)ccc31)[C@H](c1ccc(O)cc1)N1[C@H](c3ccccc3)[C@H](c3ccccc3)OC(=O)[C@H]1[C@@H]2C(=O)N1CCN(c2ncccn2)CC1`, the z-score was 1.54 (inactive).

Regarding `COc1ccc([Si](C)(C)[C@@H]2[C@@H](CCO)O[C@]3(C(=O)N(Cc4cccc(NC(=O)[C@H](C)O)c4)c4ccccc43)[C@H]2C)cc1`, the z-score was -0.881 (inactive).

With `Cc1ccc(S[C@]2(C(=O)O)CC(=O)N(C3CCCCC3)[C@@H]2c2ccc(CO)cc2I)cc1`, the z-score is 3.66 (inactive).

Consider `O=C1C[C@]2(c3ccc([N+](=O)[O-])cc3)C(=O)N(C3CC3)c3cc(CO)ccc3[C@H]2N1CC12CC3CC(CC(C3)C1)C2`, for which the z-score was 1.36 (inactive).

Take `COCCCNC(=O)[C@@]1(Sc2ccc(C)cc2)CC(=O)N(C2Cc3ccccc3C2)[C@@H]1c1ccc(CO)cc1`: the z-score was 0.00261 (inactive).

`O=C1OCCC=C[C@H]2OC34C=CCN(c5ccc6ccccc6c5)C(=O)[C@H]3N(CCCO)C(=O)[C@@H]4C12` (stereo not given in full): the z-score is 0.755 (inactive).

With `COC(=O)[C@@]1(Cc2ccc(F)cc2)[C@H]2c3cc(C(=O)N(C)C)n(CCc4ccc(OC)c(Br)c4)c3C[C@H]2CN1C(=O)c1ccccc1`, the z-score is -3.62 (inactive).

`[N-]=[N+]=Nc1ccccc1C[C@@]1(C(N)=O)N=C(c2ccc(OCCCO)cc2)O[C@@H]1c1ccccc1N=[N+]=[N-]`: the z-score is -0.0581 (inactive).

Consider `O=C(NCc1ccc(F)cc1)[C@H]1C[C@H]2C(=O)NCC(=O)N2[C@H]1c1ccc(O)cc1`, for which the z-score was 0.992 (inactive).

As for `C=CCNC(=O)[C@@H]1[C@H]2C(=O)O[C@H](c3ccccc3)[C@H](c3ccccc3)N2[C@H](c2ccccc2OCCO)[C@@]12C(=O)Nc1ccc(C#CCCO)cc12`, the z-score was 0.734 (inactive).

For the molecule `CCOC(=O)C[C@H]1[C@H](OC(=O)Cc2ccc3c(c2)OCO3)[C@@H](NC(=O)C2CCCCC2)c2cc(OCCCO)ccc2N1C(=O)c1ccccc1`, the z-score was -0.233 (inactive).

As for `COc1ccc([Si](C)(C)[C@@H]2[C@@H](CCO)O[C@]3(C(=O)N(Cc4ccccc4)c4ccc(N5CCOC5=O)cc43)[C@H]2C)cc1`, the z-score was -0.245 (inactive).

Regarding `C=C(/C(=C/C[C@H](OC(C)=O)c1ccc(CO)o1)c1cnc2ccccc2c1)C(C)C`, the z-score was -0.306 (inactive).

Take `CCCCCCCCCCC(O)C1C=CC2C(=O)N(c3ccccc3)C(=O)C2N1Nc1ccc(C#N)cc1` (stereo not given): the z-score is -1.32 (inactive).
